Values joined by “and” are separate entries in the source; they are usually repeats but may differ in a detail not shown here. Equal values may be shown once. Records with an inconclusive call do not appear. Active and inactive are the calls of the source. Unless noted, the call rests on the fitted dose curve; in most records, active means well fitted curve in the direction sought with a large enough effect in the repeat runs; inconclusive means weak or mixed curves; inactive means no such curve, though single readings can be large; an effect the other way counts as inactive or inconclusive.
How the values were obtained:
[1] = qHTS assay to identify small molecule agonists of the NFkB signaling pathway (AID 1159509; active means well fitted curve in the direction sought with a large enough effect in the signal ratio in the repeat runs, not every such curve was filed as active; the % refers to the signal ratio)
How it was run: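 Readout: FRET fluorescence, 405 nm excitation, 460/530 nm emission; beta-lactamase expression disrupts FRET. Cells: ME-180 stably carrying NF-kB-driven bla reporter. Compound exposure 5 hr, 37 C, 5% CO2.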

[2] = qHTS assay to identify small molecule agonists of the NFkB signaling pathway - cell viability counter screen (AID 1159515; calls by dose curve; further: nearly all actives have a fitted effect of over 55% in size)
How it was run: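 Parallel cytotoxicity counter screen in ME-180 cells carrying an NFkB-response-element beta-lactamase reporter, 2,000 cells/well. Compound exposure lasted 5 hr at 37 C, 5% CO2. Cell viability was quantified by CellTiter-Glo luminescence.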

[3] = qHTS assay to identify small molecule agonists of the endoplasmic reticulum stress response signaling pathway (AID 1159516; active means well fitted activation curve with a large enough effect in the signal ratio in the repeat runs, not every such curve was filed as active; the % refers to the signal ratio)
How it was run: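 Using a HeLa line with an ESRE-driven beta-lactamase gene, agonist activity was measured by FRET substrate fluorescence (460 and 530 nm emission) after cells were treated with compounds for 5 hr at 37 C and 5% CO2.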

[4] = qHTS assay to identify small molecule agonists of the endoplasmic reticulum stress response signaling pathway - cell viability counter screen (AID 1159517; calls by dose curve;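 further: HeLa cells carrying an ER stress response element beta-lactamase reporter; nearly all actives have a fitted effect of over 50% in size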)
How it was run: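 After overnight attachment, ESRE-bla HeLa cells were treated with Tox21 library compounds for 5 hr. CellTiter-Glo luminescence, read 30 min post-addition at room temperature, reported viability.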

[5] = molecular target: Nuclear receptor ROR-gamma (Homo sapiens) (UniProt P51449); test: qHTS assay to identify small molecule antagonists of the retinoid-related orphan receptor gamma (ROR-gamma) signaling pathway (AID 1159521; further: nearly all actives have a fitted effect of over 50% in size; further: potency means the concentration at half of the fitted maximal effect)
How it was run: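 RORγ antagonism is scored from reduced reporter luminescence in Tet-on CHO cells. Induction used 1 uM final doxycycline hyclate for 16 h at 37 C, following a 2 h compound exposure.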

[6] = qHTS assay to identify small molecule agonists of the AP-1 signaling pathway - cell viability counter screen (AID 1159525; calls by dose curve; further: nearly all actives have a fitted effect of over 55% in size)
How it was run: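 Intracellular ATP by Cell Titer Glo luminescence (30 min, RT) in the same ME-180 AP-1-bla wells after the 5 h compound exposure at 37 °C. Normalised to tetra n-octyl ammonium bromide and DMSO controls.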

[7] = qHTS assay to identify small molecule agonists of the AP-1 signaling pathway (AID 1159526; calls by dose curve)
[8] = molecular target: Retinoic acid receptor RXR-alpha (Homo sapiens) (UniProt P19793); test: qHTS assay to identify small molecule agonists of the RXR signaling pathway (AID 1159527; calls by dose curve; further: nearly all actives have a fitted effect of over 35% in size)
How it was run: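 qHTS of the Tox21 10K library in GeneBLAzer RXR-alpha HEK 293T cells carrying a beta-lactamase reporter […]; 16 hr treatment, 9-cis retinoic acid as agonist control, FRET read-out.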

[9] = qHTS assay to identify small molecule agonists of the RXR signaling pathway - cell viability counter screen (AID 1159529); further: nearly all actives have a fitted effect of over 50% in size
How it was run: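 Cell viability is measured by CellTiter-Glo luminescence, 30 min at room temperature, in wells already read for beta-lactamase. Engineered HEK 293T cells (RXR-alpha-UAS-bla) are dosed 16 hr at 37 C. Tetraoctyl ammonium bromide serves as positive control.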

[10] = qHTS assay to identify small molecule antagonists of the retinoid acid receptor (RAR) signaling pathway - cell viability counter screen (AID 1159551); further: nearly all actives have a fitted effect of over 35% in size
How it was run: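 ATP-based viability, C3RL4 cells, 6 h at 37 C with 1 uM final retinol co-added after compound; luminescence read 30 min post CellTiter-Glo, RT.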

[11] = qHTS assay to identify small molecule antagonists of the retinoic acid receptor (RAR) signaling pathway (AID 1159552; further: nearly all actives have a fitted effect of over 50% in size)
How it was run: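 Quantitative HTS in C3RL4 RARE-luciferase reporter cells. Compounds were added with 1 uM (final) retinol; luminescence was read after 6 hr.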

[12] = qHTS assay to identify small molecule agonists of the retinoic acid receptor (RAR) signaling pathway (AID 1159553); conditions: C3RL4 RARE luciferase reporter, agonist, 6 h; activation: at 73.3 µM (top of the series) unless noted
How it was run: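 Quantitative high-throughput format: the Tox21 10K library was tested on C3RL4 RARE-luciferase cells for 6 hr at 37 C and 5% CO2, with luminescence measured after a 30 min room-temperature reagent step.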

[13] = molecular target: Luciferin 4-monooxygenase (Photinus pyralis) (UniProt P08659); test: qHTS assay to identify small molecule inhibitors of firefly luciferase (AID 1224835); further: nearly all actives have a fitted effect of over 25% in size
How it was run: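 Inhibition of purified Photinus luciferase is measured by luminescence. Substrate levels (D-luciferin, ATP) sit at their KM values. Each compound is tested in a concentration series.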

[14] = qHTS assay to identify small molecule agonists of the constitutive androstane receptor (CAR) signaling pathway - cell viability counter screen (AID 1224836); further: nearly all actives have a fitted effect of over 45% in size
How it was run: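 Counter screen multiplexed with the CAR reporter readout: HepG2 cells co-transfected with hCAR and the CYP2B6-2.2kb construct receive a 15-concentration compound series and 0.75 uM PK11195 (final), then CellTiter-Fluor fluorescence is read after 23 h.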

[15] = qHTS assay to identify small molecule antagonists of the constitutive androstane receptor (CAR) signaling pathway - cell viability counter screen (AID 1224837); further: nearly all actives have a fitted effect of over 45% in size
How it was run: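 Cells are seeded, rested 4 hr at 37 C/5% CO2, dosed with compound (15-point series) and 50 nM CITCO, incubated a further 23 hr, and then CellTiter-Fluor reagent is added before fluorescence is read. The line is HepG2 with stable hCAR and CYP2B6-2.2kb.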

[16] = molecular target: Nuclear receptor subfamily 1 group I member 3 (Homo sapiens) (UniProt Q14994); test: qHTS assay to identify small molecule antagonists of the constitutive androstane receptor (CAR) signaling pathway (AID 1224838);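 further: HepG2 cells stably expressing hCAR with CYP2B6 luciferase reporter stimulated by CITCO; nearly all actives have a fitted effect of over 40% in size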
How it was run: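 Luminescence from a CYP2B6-2.2kb promoter reporter in hCAR-expressing HepG2 cells reflects CAR signaling. Cells received compounds at 15 concentrations and 50 nM CITCO (final), then incubated 24 h at 37 C/5% CO2.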

[17] = qHTS assay to identify small molecule antagonists of the estrogen related receptor (ERR) signaling pathway from Tox21 library - cell viability counter screen (AID 1224834); further: nearly all actives have a fitted effect of over 30% in size
How it was run: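 Compounds in DMSO were pinned onto ERR cells that had been incubated for 6 h, and the plates were held at 37 C for 17.5 h. CellTiter-Fluor reagent was then added and fluorescence was measured after 30 min.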

[18] = qHTS assay to identify small molecule antagonists of the retinoid-related orphan receptor gamma (ROR-gamma) signaling pathway - cell viability counter screen (AID 1159520); further: nearly all actives have a fitted effect of over 50% in size; further: potency means the concentration at half of the fitted maximal effect
How it was run: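 Cytotoxicity was read from cellular ATP (CellTiter-Glo luminescence) after 16 hr at 37 C with 1 uM doxycycline induction. The inducer was added 2 hr after compound transfer to Tet-on ROR gamma CHO cells.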

Measured: Potency

Retinoic acid receptor RXR-alpha (Homo sapiens), sequence (P19793 whole entry, looked up): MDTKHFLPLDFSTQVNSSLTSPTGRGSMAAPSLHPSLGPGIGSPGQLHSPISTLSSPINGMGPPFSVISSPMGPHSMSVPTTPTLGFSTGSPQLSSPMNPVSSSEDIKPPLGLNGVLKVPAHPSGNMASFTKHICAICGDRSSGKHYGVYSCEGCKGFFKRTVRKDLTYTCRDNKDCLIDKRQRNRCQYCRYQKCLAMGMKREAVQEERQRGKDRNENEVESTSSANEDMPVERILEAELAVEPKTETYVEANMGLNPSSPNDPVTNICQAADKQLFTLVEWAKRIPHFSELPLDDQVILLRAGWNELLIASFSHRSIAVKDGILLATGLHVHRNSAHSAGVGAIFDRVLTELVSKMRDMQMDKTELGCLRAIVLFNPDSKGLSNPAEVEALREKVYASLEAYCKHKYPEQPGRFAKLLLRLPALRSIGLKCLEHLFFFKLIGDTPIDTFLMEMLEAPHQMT
Luciferin 4-monooxygenase (Photinus pyralis), sequence (P08659 whole entry, looked up): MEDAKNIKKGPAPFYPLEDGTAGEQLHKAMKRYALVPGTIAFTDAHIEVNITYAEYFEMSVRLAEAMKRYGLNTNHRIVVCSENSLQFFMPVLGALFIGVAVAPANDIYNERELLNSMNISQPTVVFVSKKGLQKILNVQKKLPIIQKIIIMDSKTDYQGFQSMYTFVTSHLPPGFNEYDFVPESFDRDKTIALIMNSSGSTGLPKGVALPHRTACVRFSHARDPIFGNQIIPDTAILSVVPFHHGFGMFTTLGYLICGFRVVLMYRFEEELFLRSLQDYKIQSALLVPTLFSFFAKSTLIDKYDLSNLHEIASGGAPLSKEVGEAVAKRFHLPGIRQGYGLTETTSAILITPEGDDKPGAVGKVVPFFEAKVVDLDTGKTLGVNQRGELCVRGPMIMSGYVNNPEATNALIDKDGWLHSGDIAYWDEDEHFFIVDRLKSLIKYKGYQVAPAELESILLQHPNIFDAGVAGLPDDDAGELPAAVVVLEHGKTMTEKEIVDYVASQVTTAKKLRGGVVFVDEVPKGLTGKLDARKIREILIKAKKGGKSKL
Nuclear receptor subfamily 1 group I member 3 (Homo sapiens), sequence (Q14994 whole entry, looked up): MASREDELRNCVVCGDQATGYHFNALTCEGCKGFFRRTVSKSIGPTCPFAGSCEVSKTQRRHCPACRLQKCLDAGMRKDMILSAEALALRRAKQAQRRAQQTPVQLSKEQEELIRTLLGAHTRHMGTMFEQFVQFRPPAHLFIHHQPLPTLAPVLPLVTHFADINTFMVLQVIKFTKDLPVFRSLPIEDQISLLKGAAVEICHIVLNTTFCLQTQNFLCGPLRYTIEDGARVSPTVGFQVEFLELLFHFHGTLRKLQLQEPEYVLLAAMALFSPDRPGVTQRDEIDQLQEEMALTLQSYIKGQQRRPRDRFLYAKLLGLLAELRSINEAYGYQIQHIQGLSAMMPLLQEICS

Cc1cc(Cl)ccc1O
inactive: [1] | [2] | [3] | [4] | [5] | [6] | [7] | [8] | [9] | [10] | [11] | [12] | [13] | [14] | [15] | [16]

Oc1ccccc1Cl
inactive: [1] | [2] | [3] | [4] | [6] | [7] | [8] | [9] | [10] | [17] | [13] | [14] | [15] | [16]

CCCCN(CCCC)SN(C)C(=O)Oc1cccc2c1OC(C)(C)C2
active: [18] 62.1 µM | [5] 22 µM and 30.6 µM
inactive: [1] | [2] | [3] | [4] | [6] | [7] | [10] | [13] | [14] | [15] | [16]

CCCCN(CC)C(=O)SCCC
inactive: [1] | [2] | [3] | [4] | [18] | [5] | [6] | [7] | [9] | [10] | [11] | [12] | [13] | [14] | [15] | [16]

O=C(NC(=O)c1c(F)cccc1F)Nc1cc(Cl)c(OC(F)(F)C(F)C(F)(F)F)cc1Cl (centres undefined)
inactive: [1] | [2] | [3] | [4] | [18] | [5] | [8] | [9] | [10] | [11] | [12] | [17] | [13] | [14] | [15] | [16]

CC(C)(C)OOC(=O)c1ccccc1
inactive: [1] | [2] | [3] | [4] | [5] | [6] | [7] | [8] | [9] | [10] | [11] | [12] | [17] | [13] | [14] | [15] | [16]

O=c1[nH]c2ccccc2c(=O)o1
inactive: [1] | [3] | [4] | [18] | [5] | [6] | [7] | [8] | [9] | [10] | [11] | [12] | [17] | [13] | [14] | [15] | [16]

CC(Oc1ccc(Cl)cc1Cl)C(=O)O (centres undefined)
inactive: [1] | [2] | [3] | [4] | [18] | [5] | [6] | [7] | [9] | [10] | [11] | [12] | [13] | [14] | [15]

CCCCCCCCCl
inactive: [1] | [2] | [3] | [4] | [6] | [7] | [8] | [9] | [10] | [11] | [12] | [17] | [13] | [14] | [15]

Source: PubChem BioAssay (Tox21)
